Measurements from PubChem BioAssay AID1347043 (National Center for Advancing Translational Sciences (NCATS), 2019).
Out of some 76,000 compounds screened, about 1,900 (2.5%) were called active. Entries that show only a call come without a potency. Another 5% or so got no clear call; they are omitted. Calls come from the whole dose curve; as a rule, active = well fitted inhibition curve with a large enough effect; inconclusive = small, poorly fitted or top-dose-only effect; inactive = flat fitted curve, though single readings scatter. The full list was thinned out, with actives kept by preference.

The compounds below were run against Luciferin 4-monooxygenase (Photinus pyralis) (UniProt P08659) (assay: Firefly luciferase inhibition profiling of diverse chemical library using quantitative high-throughput screening). Details: purified P. pyralis luciferase, luminescence, biochemical; series mostly up to 115 µM.
Chain of Luciferin 4-monooxygenase (Photinus pyralis) (P08659 whole entry, looked up): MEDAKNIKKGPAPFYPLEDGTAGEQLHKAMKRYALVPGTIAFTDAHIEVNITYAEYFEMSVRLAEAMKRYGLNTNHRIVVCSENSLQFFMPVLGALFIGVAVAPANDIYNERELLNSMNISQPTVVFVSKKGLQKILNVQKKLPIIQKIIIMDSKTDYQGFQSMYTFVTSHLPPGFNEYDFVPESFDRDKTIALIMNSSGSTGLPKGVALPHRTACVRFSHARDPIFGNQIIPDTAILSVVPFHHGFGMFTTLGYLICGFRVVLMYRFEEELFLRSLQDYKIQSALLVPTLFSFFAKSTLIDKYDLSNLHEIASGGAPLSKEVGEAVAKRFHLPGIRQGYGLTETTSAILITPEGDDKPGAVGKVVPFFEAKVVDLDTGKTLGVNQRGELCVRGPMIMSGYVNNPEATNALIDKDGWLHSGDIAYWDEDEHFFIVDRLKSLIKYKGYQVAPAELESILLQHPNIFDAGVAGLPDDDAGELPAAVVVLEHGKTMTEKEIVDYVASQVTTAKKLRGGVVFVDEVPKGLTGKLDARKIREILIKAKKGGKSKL
In short: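 Luminescence read by CCD imager after adding enzyme (10nM final) to wells holding compound, titrated in qHTS. Substrates 10uM each D-luciferin and ATP; buffer 50mM Tris acetate pH 7.5, 10mM Mg acetate, Tween-20, BSA.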
Note: nearly all actives have a fitted effect of over 65% in size.
Potency is the fitted concentration of half-maximal effect.

| Structure (SMILES) | Potency |
| --- | --- |
| Cc1ccc2nc(CO[C@H]3CN(C4CCOCC4)C[C@H]3F)[nH]c2c1 | inactive |
| Cc1cn2nc(C(=O)N3CCC(NC(=O)c4ccc(C#N)cc4)CC3)cc2c(=O)[nH]1 | inactive |
| COc1ncccc1-c1cc(-c2cn[nH]c2)c2cncn2c1 | inactive |
| C=CCC1(OC)CCN(C(=O)c2cnn3cc(CN(CC)CC)cnc23)CC1 | inactive |
| Cc1nc(-c2ccccc2)n(CC(=O)NCc2ccc(F)cc2)c(=O)c1CCO | inactive |
| O=C(NC1CCN(Cc2ccc(F)c(F)c2)CC1)c1ccc2nccn2c1 | inactive |
| Cc1cccc(-c2noc([C@@H]3Cc4nc[nH]c4CN3C(=O)Nc3ccccc3)n2)c1 | 50.1 µM (active) |
| Cc1nc(-c2ccc(F)cc2)n(Cc2cccc(Cl)c2)c(=O)c1CCO | inactive |
| c1ccc(CN2CCNc3cc(NCc4cccnc4)ncc3C2)cc1 | inactive |
| Fc1ccc(Cc2nc3nccc(-c4ccco4)n3n2)cc1 | inactive |
| O=C([C@@H]1C[C@H](F)CN1C(=O)c1ccccc1OC(F)(F)F)N1CCCCC1 | inactive |
| COc1ccccc1OCc1cc(C(=O)NCc2n[nH]c3c2CCC3)n[nH]1 | inactive |
| CCOc1ccc(C(=O)N2CCCN(C(=O)C3CC3)c3ccccc32)cc1 | inactive |
| COc1ccc(C(=O)NCCC2CCN(C(=O)Nc3cc(F)ccc3F)CC2)cc1 | 25.1 µM (active) |
| CC(C)(C)c1ccc(N2C(=O)[C@@H]3C[C@@H](NC(=O)[C@@H](O)c4ccccc4)CCN3C2=O)cc1 | 35.5 µM (active) |
| CCOC(=O)C1CCN(C(=O)c2ccc(-c3ccc(N4CCCCCC4)nc3)cc2)CC1 | inactive |
| CCC(C)(C)NC(=O)c1cccc2c1CCN2C(=O)Nc1ccc(C)cc1 | 1.78 µM (active) |
| Cc1ccc2cc(CN3CCN(CC(N)=O)CC3)c(-c3cccs3)nc2c1 | 12.6 µM (active) |
| Cc1ccc(-c2nc(C(=O)N3CCN(c4ccccn4)CC3)no2)cc1 | 14.1 µM (active) |
| COCCNC(=O)[C@H]1C[C@H](Oc2cccnc2)CN1S(=O)(=O)c1cn(C)cn1 | inactive |
| COc1ccc(NC(=O)CCC2CCN(S(=O)(=O)c3ccc(C)cc3)CC2)cc1F | inactive |
| O=C(CCC1CCCC1)N1CCC2(CC1)CC(O)CCO2 (stereo unspecified) | inactive |
| O=C(C1CC1)N1CCCC(c2noc(COc3ccccc3F)n2)C1 (stereo unspecified) | 35.5 µM (active) |
| Cc1ccc(C(=O)Nc2ccc(C(O)[C@H]3COCC(=O)N3Cc3ccccc3F)cc2)cc1 (stereo partly specified) | 28.2 µM (active) |
| O=[N+]([O-])c1ccccc1CN1C[C@H](O)C[C@H]1c1nc(-c2ccc(F)cc2)no1 | 50.1 µM (active) |
| O=C1c2cnc(-c3ccc(Cl)cc3)nc2OCCN1Cc1ccccc1 | inactive |

| Structure (SMILES) | Potency |
| --- | --- |
| COc1cc(F)ccc1-c1ccnc2nc(C(C)C)nn12 | inactive |
| Cc1ccc(-c2nc(CNS(=O)(=O)C3CC3)[nH]c2-c2ccccn2)cc1 | inactive |
| CC(=O)N1CCC(Cc2ccc(C(=O)NC3CC3)cc2)CC1 | inactive |
| COc1cccc(-c2ncc3c(n2)OCCN(Cc2ccc(F)cc2F)C3=O)c1OC | inactive |
| CN(Cc1ccccc1)Cc1cc(CC2(NCc3ccc(OC(F)(F)F)cc3)COC2)no1 | inactive |
| Cc1nn(-c2ccc(C(C)C)cc2)c(C)c1[C@@H]1C=C[C@@H](NC(=O)Nc2ccccc2)C1 | 3.55 µM (active) |
| CC(=O)N1CCc2sc(C(=O)NCc3ccc(F)cc3Cl)cc2C1 | inactive |
| CCC(CC)C(=O)N1CCC(N2CCCC(C(=O)NCc3ccccc3)C2)CC1 (stereo unspecified) | inactive |
| CC(C)CCN1CCC2(CC1)C(=O)NCN2Cc1ccc(Cl)cc1 | inactive |
| COc1ccc(C(=O)N2CCC3(CC2)CC(OC)CCO3)cc1OC (stereo unspecified) | inactive |
| O=C(CC1CCCC1)N1CCOc2ccc(CN3CCc4ccccc4C3)cc2C1 | inactive |
| Fc1ccc(CNC[C@H]2Cn3c(-c4ccc5c(c4)OCCO5)cnc3CO2)cc1 | inactive |
| CCn1ncc(N2CCC(NC(=O)C(C)c3ccccc3)CC2)cc1=O (stereo unspecified) | inactive |
| CSc1ccc(CNC(=O)c2cc3c(N4CCCC4)nc(C)cn3n2)cc1 | inactive |
| COc1ccc(CN2C(=O)CO[C@H](c3ccc(NC(=O)c4ccccc4OC)cc3)[C@H]2CO)cc1 | inactive |
| O=[N+]([O-])c1cccc(-c2noc([C@@H]3C[C@@H](O)CN3Cc3cccc(OC(F)(F)F)c3)n2)c1 | inactive |
| COc1ccc2[nH]c(C(=O)N[C@@H]3CN(S(C)(=O)=O)C[C@H]3CN(C)C)cc2c1 | inactive |
| COc1ccc(CN2CCc3nn(CC4CC4)c(=O)n3CC2)cc1 | inactive |
| CCOC(=O)c1ccc(NC(=O)N2Cc3[nH]cnc3C[C@H]2c2nc(-c3ccc(Cl)cc3)no2)cc1 | inactive |
| CCC(C(=O)Nc1ccc2c(c1)CN(Cc1cc(F)cc(F)c1)C(=O)CO2)c1ccccc1 (stereo unspecified) | inactive |
| COc1ccc(NC(=O)c2ccc(CN3C(=O)NC4(CCOCC4)C3=O)cc2)c(OC)c1 | inactive |
| Cn1ccc(Nc2cc3c(cn2)CN(CCc2ccccc2)CCN3)n1 | inactive |
| CC(C)CC(=O)N1CCC(c2noc(-c3cnccn3)n2)C1 (stereo unspecified) | inactive |
| COc1ccc(-c2noc(-c3cccn3CC(=O)Nc3ccccc3)n2)cc1F | inactive |
| Cc1ccc(CNC(=O)N2CCN(C(=O)N3CC4CC(C3)[C@H]3CCCC(=O)N3C4)CC2)cc1 (stereo partly specified) | inactive |
| Cc1ccc(C(=O)N2CCN(C(=O)c3nnn4c3COC(c3ccccc3)C4)CC2)cc1 (stereo unspecified) | inactive |

| Structure (SMILES) | Potency |
| --- | --- |
| Cc1cccnc1NC(=O)C1c2ccccc2C(=O)N(C2CCCC2)C12CCCC2 (stereo unspecified) | inactive |
| COc1cccc(-c2nc(N3CCOCC3)cc3c2CN(CC2CC2)C3=O)c1 | inactive |
| COc1cccc(C(O)c2nc(C(=O)Nc3ccccc3)c(C)o2)c1 (stereo unspecified) | inactive |
| Cc1cc(NC(=O)c2ccc3c(c2)OCCN(CCC(F)(F)F)C3)ccc1F | inactive |
| COCCc1noc(CC2CCOC3(CCN(C(=O)C4CCCC4)CC3)C2)n1 (stereo unspecified) | inactive |
| COc1ccc(CN2CCC3(COc4ccccc4C(=O)N3)C2)cc1 (stereo unspecified) | inactive |
| COc1ccccc1C(=O)NCc1ccnc2[nH]ccc12 | inactive |
| Cc1ccc(C2Cn3nnc(C(=O)N4CCC(C(=O)NCCc5ccccc5)CC4)c3CO2)cc1 (stereo unspecified) | 12.6 µM (active) |
| CCCNC(=O)N(C1CCOCC1)C1CCN(C(=O)c2ccncc2)CC1 | inactive |
| Cc1noc(CC2CCOC3(CCN(C(=O)c4ccc(C#N)cc4)CC3)C2)n1 (stereo unspecified) | inactive |
| O=C(NCc1ccccn1)C1CN(S(=O)(=O)c2cccs2)CC12CCCCC2 (stereo unspecified) | inactive |
| CCCS(=O)(=O)N1CCCC(Cn2c(C)nc3cccnc32)C1 (stereo unspecified) | inactive |
| CCOc1cccc(CNC(=O)c2cc3n(n2)CC(c2ccc(Cl)cc2)OC3)c1 (stereo unspecified) | inactive |
| Cc1ccc(-c2nc(C(=O)N(C)Cc3ccccc3)no2)cc1 | 10 µM (active) |
| COc1ccccc1-c1cc(-c2cn[nH]c2)c2cncn2c1 | inactive |
| COC(=O)c1ccccc1NC(=O)Cn1nc2n(c1=O)CCCCC2 | inactive |
| COc1nccc(N2CCC(CC(=O)NCc3ccc(F)cc3Cl)CC2)n1 | inactive |
| CCN1c2cc(C(=O)NC3CCN(Cc4ccccc4)CC3)ccc2C(=O)N2CCCCC21 (stereo unspecified) | inactive |
| CC(=O)NC1(C)CN(Cc2ccc(-c3ccc4c(ccn4C)c3)s2)C1 | 0.316 µM (active) |
| COc1ccc(C(=O)NCCC2CCN(C(=O)Nc3ccc(F)cc3F)CC2)cc1OC | inactive |
| Cc1ccc(NC(=O)Nc2ccc(C)n(CC(=O)NCCN3CCCC3)c2=O)cc1 | 14.1 µM (active) |
| O=C(NCc1ccccc1)NC1CCc2nn(CC3CC3)c(=O)n2CC1 (stereo unspecified) | inactive |
| Cc1noc(-c2cccc(OC3CN(C(=O)NCCc4ccccc4)C3)c2)n1 | inactive |
| CC(=O)N1CCC(C(=O)NCC2CCN(c3cc(-c4ccc(C)cc4)[nH]n3)CC2)CC1 | inactive |
| Clc1ccc2oc([C@H]3CCN(Cc4ccccc4)C3)nc2c1 | 20 µM (active) |
| C[S+](=O)([O-])CCn1ncc2cc(OCc3cccc(-c4ccccc4)c3)ccc21 | 14.1 µM (active) |

| Structure (SMILES) | Potency |
| --- | --- |
| Cc1ccc([S+](=O)([O-])N2CCn3c(nn(-c4ccncc4)c3=O)C2)cc1 | inactive |
| CN(Cc1ccccc1F)Cc1ccccc1F | inactive |
| O=C(NC1CCCN(c2cc(-c3ccc(Cl)cc3)[nH]n2)C1)c1ccccc1F (stereo unspecified) | inactive |
| Cc1noc(-c2cccn3c(CNC(=O)c4ccco4)nnc23)n1 | inactive |
| COc1ccc(C2Cn3cnc(C(=O)N4CCC(C(=O)NCc5cccc(F)c5)CC4)c3CO2)cc1 (stereo unspecified) | inactive |
| Cc1ccc(C2Cn3nnc(C(=O)N4CCC(C(=O)Nc5ccc(Cl)cc5)CC4)c3CO2)cc1 (stereo unspecified) | 15.8 µM (active) |
| COc1ccc(-c2nc3ccncc3[nH]2)cc1 | 31.6 µM (active) |
| CC(C)CNc1ccc2nnc(-c3ccccn3)n2n1 | inactive |
| CC1(NC(=O)C2CC2)CN(c2ccc(OC(F)(F)F)cc2)C1 | inactive |
| O=C(Nc1ccc(Cl)cc1)C1CCN(C(=O)c2ncn3c2COC(c2ccc(F)cc2)C3)CC1 (stereo unspecified) | 22.4 µM (active) |
| Cc1cc(NC(=O)c2ccc3c(c2)N(C)C2CCCCCN2C3=O)ccc1F (stereo unspecified) | 17.8 µM (active) |
| O=C(Nc1cccc(Br)c1)C1CC(=O)N(c2n[nH]c3cccc(F)c23)C1 (stereo unspecified) | inactive |
| CCC1=C(C(=O)OC)C(c2ccc(C)cc2C)N2C(CC(=O)N3CCOCC3)=CSC2=N1 (stereo unspecified) | inactive |
| COc1cccc(CC(=O)N2CCCn3nc(C)c(-c4ccccc4OCc4ccccc4)c32)c1 | inactive |
| CN1c2cc(C(=O)Nc3ccc(F)cc3)ccc2C(=O)N2CCCCC21 (stereo unspecified) | 25.1 µM (active) |
| Cc1c(Cl)cccc1NC(=O)N1C[C@@H](F)C[C@H]1C(=O)N1CCc2ccccc2C1 | inactive |
| COc1cccc(CC(=O)NCCc2noc(-c3cccnc3)n2)c1 | inactive |
| C[S+](=O)([O-])c1cccc(-c2ncc3c(n2)OCCN(Cc2ccc(F)cc2F)C3=O)c1 | inactive |
| COc1cc(F)ccc1-c1ccc(COc2ccc3c(cnn3CCC(=O)O)c2)cc1 | 44.7 µM (active) |
| CN(C)c1ccc(NC(=O)COc2ccc(-c3nnc4n3CCCC4)cc2)cc1 | inactive |
| COc1ccc(-c2nccc3c(=O)cc(N(C)c4ccccc4)oc23)cn1 | inactive |
| CN(CCc1cn[nH]c1)c1ccc(-c2nc(-c3ccccc3F)no2)cn1 | 0.631 µM (active) |
| Cc1ocnc1C(=O)N1CCc2nc(N)nc(N3CC[C@H](O)C3)c2CC1 | inactive |
